CatL block = inhibitors of human cathepsin L, biochemical; inhibition, %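 (tested at 10 µM)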; purified cathepsin L, fluorogenic substrate, fluorescence; Procathepsin L (Homo sapiens), P07711; 0.17% of 58,000 active; in the data active means inhibition above about 45%;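 further: 0% = enzyme with no compound and 100% = no enzyme blank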
Target sequence (P07711 114-288 limits assumed): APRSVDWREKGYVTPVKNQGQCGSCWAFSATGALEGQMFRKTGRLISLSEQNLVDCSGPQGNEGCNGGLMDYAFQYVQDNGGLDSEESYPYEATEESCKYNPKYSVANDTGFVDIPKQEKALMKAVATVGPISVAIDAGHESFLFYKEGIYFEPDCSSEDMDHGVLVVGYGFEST
Target sequence (P07711 292-333 limits assumed): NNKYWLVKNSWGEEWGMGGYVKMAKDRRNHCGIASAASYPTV
WNV NS2B-NS3 inh = inhibitors of WNV NS2B-NS3 protease, primary screen, biochemical, fluorogenic substrate. Genome polyprotein (West Nile virus), P06935. fluorogenic substrate Ex360/Em465; hits give low values. z-score (concentration not given with the values). 0.18% of 65,000 active. AID 577, 2007; in the data active means z-score below about -3
CatS block = inhibitors of human cathepsin S, biochemical, compound mixtures. recombinant cathepsin S, AMC dipeptide fluorescence, pooled mixtures. inhibition, %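 (tested at 5 µM per compound within 10-compound mixtures)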. AID 501, 2006. 0.06% of 62,000 active; in the data active means inhibition above about 32%, passing the limit was not always enough;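 further: 0% = enzyme without compound and 100% = blank without enzyme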
CatB block = human cathepsin B inhibitors, primary screen, biochemical, fluorogenic substrate; 0.1% of 63,000 active; inhibition, %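 (tested at 10 µM)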; P07858; AID 453, 2006; purified cathepsin B, fluorescence; in the data active means inhibition above about 21%;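 further: 0% = enzyme with no compound and 100% = no enzyme blank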
CatB mixtures = cathepsin B inhibitors from pooled compounds, primary screen, biochemical, compound mixtures, AMC fluorescence; P07858; Purified cathepsin B, AMC dipeptide fluorescence; inhibition, %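 (ten-compound pools at 5 µM per compound and 50 µM total)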; 0.06% of 62,000 active; AID 488, 2006; in the data active means inhibition above about 22%, passing the limit was not always enough;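 further: 0% = enzyme without compound and 100% = no enzyme blank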
Numbers without * were called inactive; . = not tested or not shown. The list is not random: actives were taken first. Their share in the collection is about 0.42%.

SMILES | CatL block | WNV NS2B-NS3 inh | CatS block | CatB block | CatB mixtures
C=CCC1(CN2CCCCCC2=O)C(=O)NC(=O)NC1=O | 12 | -6.5* | . | -1 | .
Cc1cccc(NC(=O)CSc2nnc([C@@H](N)Cc3c[nH]c4ccccc34)o2)c1C | 101* | -0.67 | 10 | 1 | 1
C=CCOC(=O)C1=C(C)OC(N)=C(C#N)C12C(=O)N(CN1CCOCC1)c1ccccc12 (stereo not drawn) | 1 | -1 | . | -1 | .
Cc1nonc1-c1nc(-c2nonc2N)n[nH]1 | 23 | -1.1 | 20 | 12 | 22*
CCOC(=O)c1ccc(NC(=O)c2c(O)[nH]c(=O)[nH]c2=O)cc1 | -14 | -1.5 | -9 | 0 | 1
O=S(=O)(c1ccc(Cl)cc1)N1CN2CCN(C2)C1 | -6 | -4.8* | 18 | 2 | 1
CC(=O)OC1C2CCCC1C(N1CCCC1)CC2 (stereo not drawn) | 0 | -1.7 | 3 | 1 | 6
Cc1nnc(SCc2nc3ccccc3c(=O)n2-c2ccccc2Cl)n1N | . | -2.2 | 7 | 5 | 1
CCn1nc(-c2ccccc2)nc2c(=O)n(C)c(=O)nc1-2 | 85* | -0.24 | . | 76* | 47
O=c1[nH]c(=O)n(Cc2ccco2)c(O)c1C=NCCCn1ccnc1 | 0 | -0.63 | -9 | -6 | 1
